# This is part of a sample that, as a whole, favours compounds with a hit. Of some 83,000 tested, about 20% had one in any assay.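 Cell lines were cultured in 96-well plates, exposed to a single compound concentration, and assessed for percent growth 48 hours later.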 Values without a mark were called inactive. Calls of active or inactive are those of the source.
# Tested on: HCC-2998 colon
# Assay: NCI-60 one-dose screen, 48 h (100 = growth as untreated, 0 = no growth, -100 = all killed)
# Conditions: 10 µM unless noted
# Description: Growth inhibition of the HCC-2998 human tumor cell line is measured as a screen for anti-cancer activity. Cells are grown in 96 well plates and exposed to the test compound for 48 hours. Compounds are tested at a single concentration, which is 10^-5 M for most compounds. The reported endpoint is percent growth (GI% or GIPRCNT), where numbers from 0 - 100% represent growth inhibition, and numbers from -100% - 0 represent cell death. For example, a value of 40 represents 60% growth inhibition. A value of 0 means no net growth occurred over the course of the experiment. A value of -40 indicates 40% of cells at the beginning of the experiment died by the end of the experiment. A value of -100 means all cells are dead at the end of the experiment.
# NCI-60 Human Tumor Cell Lines Screen was performed using the standard one-dose NCI protocol, which is described in more detail at https://dtp.cancer.gov/discovery_development/nci-60/default.htm.
# Compounds with GIPRCNT values below 10 were considered active. Activity score was based on GIPRCNT using the following formula: […]
# Score is 0 for GIPRCNT values of 100 or above, 50 for GIPRCNT values of 0, and 100 for GIPRCNT values of -100.
row,Compound,growth
1,N#C/C(=C\c1ccccn1)c1nc2cc(Cl)ccc2s1,92.7%
2,COc1ccc(-c2cnc3c(-c4cccc5ncccc45)cnn3c2)cc1,90.7%
3,O=C(C[n+]1cccc2ccccc21)c1ccc(O)c(O)c1,90.4%
4,CCOC(=O)c1ccc2c(c1)ncn2-c1ccc(NC(=O)Nc2cccc(C)c2)cc1,90.6%
5,CCSCC1CC(O)(c2ccccc2)CC(c2ccc(F)cc2)O1 (stereo not given),69.3%
6,COc1cc(F)c(/C=C/c2cc(/C=C/c3cc(OC)c(OC)cc3F)on2)cc1OC,91.9%
7,CC(=O)CCC(=O)OCc1cc(=O)c(O)co1,87.3%
8,COc1cc2nc(-c3ccc(Cl)cc3)cc(OCCCN3CCCC3)c2cc1OC,72.4%
9,COc1ccc(/C=C/c2nc(Nc3ccc(Cl)cc3)c3ccccc3n2)cc1,63.9%
10,N/C(=N\C(N)=N\c1nc2ccccc2s1)c1cnccn1,18.5%
11,COc1ccc(/C=C/c2nc(Nc3cccc(NC(C)=O)c3)c3ccccc3n2)cc1,88.4%
12,CC1(C)NCCC[C@]2(C)[C@H]3CC[C@@H]4[C@H]5[C@H](C(=O)/C=C/c6ccco6)CC[C@]5(CO)CC[C@@]4(C)[C@]3(C)CC[C@@H]12,91.4%
13,CCCCC/C=C/C(C)=C/C1CC(C)C/C=C/CCC(O)C(OC(N)=O)CCC(C)CC(O)C(C)C(=O)O1 (stereo not given),52.3%
14,Cc1cc2nc3c4ccc(Br)cc4n(CCN(C)C)c3nc2cc1C,17%
15,Cc1ccc(-n2cc(-c3ccccc3)c3c2N=NN2CCN=C32)cc1,111%
16,O=C(Nc1ccc(NC(=O)c2cc(=O)[nH]c3ccccc23)cc1)Nc1cccc(Cl)c1,83.6%
17,OC(c1cccc(C(F)(F)F)c1)c1cnccc1NC1CCCCC1 (stereo not given),-11.3% (active)
18,COc1cc(C2C3=C(COC3=O)N(CCO)c3cc4c(cc32)OCO4)cc(OC)c1OC (stereo not given),-13% (active)
19,NS(=O)(=O)c1ccc(CCN2C(=O)c3cc(Cl)c(Cl)cc3C2=O)cc1,90.2%
20,COc1cccc(/C=N/NC(=O)c2cnn3c2NC(c2ccccc2)C3)c1Oc1ccccc1 (stereo not given),91%

row,Compound,growth
1,COc1cc(/C=C\c2cc(/C=C\c3ccc(O)c(OC)c3)n(C(=O)COc3ccccc3)n2)ccc1O,34.8%
2,CC(=O)[C@@H]1CC[C@]2(C(N)=O)CC[C@]3(C)[C@H](CC[C@@H]4[C@@]5(C)CCCNC(C)(C)[C@@H]5CC[C@]43C)[C@@H]12,92%
3,OCc1cnc2ccccc2c1NC1CCCCCC1,111%
4,CC1=C(C(=O)/C=C/c2ccc(N(C)C)cc2)C(c2ccccc2)NC(=S)N1 (stereo not given),108%
5,COc1ccc(-c2nc([C@@H](C)Sc3nc(N)cc(N)n3)c(C)s2)cc1OCCN1CCOCC1,83.9%
6,CNCCOc1nc2c3cnccc3cc(-c3cc(OC)c(OC)c(OC)c3)c2c2ccncc12,-77% (active)
7,Cc1nn(-c2ccccc2)c(Cl)c1/C=N\N=c1/sc2ccccc2n1C,101%
8,CCCCN1C=CCN(CCCC)C1,46.2%
9,N#CC1=C(N)Oc2c(cnn2-c2ccc([N+](=O)[O-])cc2[N+](=O)[O-])C1c1ccccc1 (stereo not given),101%
10,CC(c1ccccc1)C(C(=O)c1ccccc1)c1ccccc1 (stereo not given),93.4%
11,CCCCCN1C=C/C(=C\C(=O)n2ccc3ccccc32)c2ccccc21,107%
12,Cc1ccc(S(=O)(=O)NNC(=O)/C(=C\c2ccc(Cl)cc2)c2nc3ccccc3s2)cc1,103%
13,CCCCC[n+]1ccc(SCC(=O)N(C)c2ccc(Oc3ccccc3)cc2)c2ccccc21,100%
14,CN1CCN(CCNc2nccc(-c3c(-c4cccc(O)c4)nc4sccn34)n2)S1(=O)=O,88%
15,CC(=O)Nc1ccc(-n2cnc3cc(-c4ccc(OCCN5CCCCC5)cc4)ccc32)cc1,119%
16,Cc1nn(-c2ccccc2)c(Cl)c1/C=C/C(=O)c1ccc(F)cc1,107%
17,Cc1ccc(C(=O)/C(=C\c2ccc([N+](=O)[O-])cc2)S(=O)Cc2ccc(Cl)cc2)cc1 (stereo not given),58.8%
18,CN1CCC(=C(c2ccccc2)c2ccccc2)C(c2ccccc2)C1 (stereo not given),88.7%
19,COc1ccc(-c2cnc3c(-c4cccc5cnccc45)cnn3c2)cc1,99.1%
20,CN1CCN(C(=O)[C@]23CCC(C)(C)C[C@H]2C2=CC[C@@H]4[C@@]5(C)C/C(=C/c6ccncc6)C(=O)C(C)(C)[C@@H]5CC[C@@]4(C)[C@]2(C)CC3)CC1,43.8%

# Source: PubChem BioAssay (NCI)
